Compounds with a hit are over-represented: about 11% of the library has one in this group of screens.
JMJD2A Tudor: inhibitors of human JMJD2A Tudor domain; Potency, µM (titrated, usually from 114 µM), inactives show at the highest dose activity change, negative = inhibition, usual class: inhibitors; O75164; actives 4.4% (n = 390,000); AID 504339; AlphaScreen JMJD2A-Tudor / H3K4me3 peptide binding; also: potency is read from the fitted curve at half-maximal effect; % is scaled to controls: 0 for no effect and ±100 for the full control effect; nearly all actives have a fitted effect of over 50% in size
L3MBTL1 inh: L3MBTL1 (human) inhibition. Q9Y468. AlphaScreen L3MBTL1–H3K9me1 peptide binding. Potency, µM (titrated, usually from 57.1 µM), inactives show top-dose activity, negative = inhibition, most hits filed as inhibitors. actives 0.66% (n = 230,000). AID 485360; also: potency is read from the fitted curve at half-maximal effect; % is scaled to controls: 0 for no effect and ±100 for the full control effect; nearly all actives have a fitted effect of over 60% in size
Target sequence (Q9Y468 whole entry, looked up): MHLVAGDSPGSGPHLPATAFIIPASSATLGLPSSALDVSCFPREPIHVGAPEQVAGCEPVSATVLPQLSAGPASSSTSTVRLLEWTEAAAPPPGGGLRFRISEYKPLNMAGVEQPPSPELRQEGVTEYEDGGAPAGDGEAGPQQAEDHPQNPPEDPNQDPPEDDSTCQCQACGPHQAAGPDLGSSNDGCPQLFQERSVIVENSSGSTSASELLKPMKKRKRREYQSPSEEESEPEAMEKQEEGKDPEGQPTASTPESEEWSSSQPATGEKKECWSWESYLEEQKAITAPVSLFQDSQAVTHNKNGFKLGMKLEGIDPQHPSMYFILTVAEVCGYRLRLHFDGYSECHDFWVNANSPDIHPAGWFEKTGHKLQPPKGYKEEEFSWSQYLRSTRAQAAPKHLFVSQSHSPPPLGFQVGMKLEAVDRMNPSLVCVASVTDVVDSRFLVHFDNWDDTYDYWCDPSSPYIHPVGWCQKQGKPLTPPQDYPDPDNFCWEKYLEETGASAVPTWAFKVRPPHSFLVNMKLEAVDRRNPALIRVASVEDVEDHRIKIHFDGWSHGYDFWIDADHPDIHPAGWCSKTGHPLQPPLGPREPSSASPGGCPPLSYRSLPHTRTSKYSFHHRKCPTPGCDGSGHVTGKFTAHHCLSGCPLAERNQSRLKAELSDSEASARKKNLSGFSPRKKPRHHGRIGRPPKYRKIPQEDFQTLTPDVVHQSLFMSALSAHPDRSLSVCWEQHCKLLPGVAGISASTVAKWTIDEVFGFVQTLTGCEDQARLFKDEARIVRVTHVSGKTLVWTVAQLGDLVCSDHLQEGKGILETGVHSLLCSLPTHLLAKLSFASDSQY
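First, the protein-peptide complex forms for 30 min at room temperature (L3MBTL1 50 nM, biotinylated H3K9me1 peptide 75 nM). Next, compounds are pin-transferred and incubated 30 min. Finally, AlphaScreen beads are added and read after 30 min.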
HP1b chromo inh: blocks HP1-beta chromodomain binding to methylated histone tails; Potency, µM (titrated, usually from 114 µM), for inactives: at the top dose activity change, negative = inhibition, most hits filed as inhibitors; AlphaScreen HP1-beta / biotin-H3K9me3 peptide binding; actives 0.56% (n = 390,000); P83916; also: potency is read from the fitted curve at half-maximal effect; nearly all actives have a fitted effect of over 70% in size
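Compound inhibition of the preformed complex between 50 nM HP1-beta and 50 nM biotinylated H3K9me3 peptide was read by AlphaScreen. Buffer was PBS pH 7.4 with 0.01% Tween-20. Incubations ran 30 min at room temperature, with 10 ug/mL donor/acceptor beads.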
G9a block: inhibitors of human histone lysine methyltransferase G9a; Q96KQ7; G9a H3K9 monomethylation, AlphaScreen, 2 h; Potency, µM (top dose mostly 102 µM), for inactives: at the top dose activity, negative = inhibition, hits mostly inhibitors; actives 8.8% (n = 350,000); AID 504332; also: potency is read from the fitted curve at half-maximal effect; % is scaled to controls: 0 for no effect and ±100 for the full control effect; nearly all actives have a fitted effect of over 75% in size
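Using a bead-based AlphaScreen, monomethylated H3K9 product from 2 h room-temperature reactions (G9a 20 nM, peptide 500 nM, SAM 20 uM) was detected with 0.5 ug/mL rabbit anti-H3K9me1 antibody.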
BAZ2B block: inhibitors of human BAZ2B bromodomain. Q9UIF8. actives 4.4% (n = 360,000). Potency, µM (titrated, usually from 114 µM), for the others: at the highest dose activity change, negative = inhibition, actives largely listed as inhibitors. AlphaScreen BAZ2B-H3K14Ac peptide displacement; also: potency is read from the fitted curve at half-maximal effect; % is scaled to controls: 0 for no effect and ±100 for the full control effect; nearly all actives have a fitted effect of over 60% in size
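BAZ2B (50 nM) with biotin-H3(5-23)K14Ac peptide (50 nM) in PBS pH 7.4, 0.01% Tween-20, preformed 30 min, then compound 30 min at room temperature; top concentration 110uM. AlphaScreen streptavidin donor/nickel chelate acceptor beads (10 ug/mL final), 20 min dark, signal read.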
PI5P4Ka inh: PI5P4K alpha (human) kinase inhibition | P48426 | PI5P4Kalpha enzyme, ADP-Glo luminescence, 60 min; hits give low values | max response, % | actives 1.2% (n = 330,000); active = max response of -50% or lower; inconclusive = between -30% and -50%; inactive = -30% or higher; also: value at the top dose of about 77 µM; % is scaled to controls: 0 for no effect and ±100 for the full control effect
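Compounds were pin-transferred onto PI5P4Kalpha and substrate in HEPES pH 7.4 buffer with EGTA, CHAPS and 5% DMSO. ATP (5 microM final) started the reaction, which ran 60 minutes at room temperature before ADP-Glo detection.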
ADP-Glo counter: ADP-Glo luciferase interference, PI5P4K counter-screen; AID 743285; 1,100 tested, under 10 active; Potency, µM (series often up to 76.9 µM), for the others: top-dose activity change, negative = inhibition, hits mostly inhibitors; shares compounds with PI5P4Ka inh; ADP-Glo detection counter-screen, luciferase luminescence, no enzyme
Numbers without * were called inactive; ? = inconclusive; · = not tested or not shown; ! = repeats disagree; [ ] = another dose, or the depositor's remark. Unless noted, calls follow the shape of the dose curve; as a rule, active = well fitted curve in the direction sought with a large enough effect; inconclusive = small, poorly fitted or top-dose-only effect, or another doubt; inactive = no such curve, though single readings can be large; an effect the other way counts as inactive or inconclusive.

SMILES | JMJD2A Tudor | L3MBTL1 inh | HP1b chromo inh | G9a block | BAZ2B block | PI5P4Ka inh | ADP-Glo counter
COc1cccc(Cn2c(=O)n(-c3cc(C)cc(C)c3)c(=O)c3oc4ccccc4c32)c1 | -6% | · | 53% | -23%[59 µM] | -22% | · | ·
NC(=O)c1ccsc1NC(=O)COC(=O)CNC(=O)c1ccc(F)cc1 | -19% | -1% | 37% | -10%[12.7 µM] | -6% | -51* | 2%
Cc1ccc2c(c1)N(CC(=O)N1CCCCCC1)C(=O)C(C)O2 (centres undefined) | -2% | · | 21% | -3%[59 µM] | -8% | -73* | 3%
COC(=O)Cc1c(C)nc2nc(-c3ccc(C)cc3)[nH]n2c1=O | -25% | · | 27% | -22%[59 µM] | -4% | -72* | -3%
O=C1NN=C2CCCCCC12 (centres undefined) | · | · | · | · | · | -6 | -1%
CC(C)NC(=O)N1CC2(CCN(C(=O)c3cc(C(F)(F)F)cc(C(F)(F)F)c3)CC2)C1 | · | · | · | 11%[12.7 µM] | · | · | ·
CCCCC/C=C\C/C=C\C/C=C\C/C=C\CCCC(=O)O[C@H](COCCCCCCCCCCCCCCCC)COP(=O)([O-])OCC[N+](C)(C)C | · | · | · | 31%[59 µM] | · | · | ·
CCOC(=O)c1ccc(Nc2c(-c3ccc(O)cc3)nc3nc[nH]n23)cc1 | -32% | · | ? | -44%[59 µM] | ? | · | ·
CCc1ccc(N2CSC3=C(C#N)C(c4cccs4)CC(=O)N3C2)cc1 (centres undefined) | 32µM* | -9% | -34% | ? | ? | -68* | -8%
COc1ccc(-c2cc(C(C)=O)c(C)n2CCC(=O)Nc2ccc(C)cc2Cl)cc1 | -17% | · | 40% | 13%[59 µM] | 18% | · | ·
Cc1ccc(N2CCN(Cc3nnc(-c4ccccc4F)o3)CC2)c(C)c1 | -2% | · | 31% | 5%[59 µM] | -4% | · | ·
O=C(CSc1n[nH]c(-c2cccnc2)n1)OC1CCCCC1 | 22µM* | -3% | -9% | -2% | -21% | -66* | -8%
O=C(CCS(=O)(=O)c1ccc(Br)cc1)NCc1ccc(F)cc1 | 82% | · | 131% | ? | 40µM* | ? | -3%
Cc1nc(N2CCC(C)CC2)c2c(C)c(C(=O)O)sc2n1 | -13% | -4% | 24% | -27%[59 µM] | 8% | · | -3%
Fc1ccc(NC(=S)NCc2ccccn2)cc1 | -35% | 6% | 21% | 28%[0.501 µM] | -2% | -2 | ·
COCCNC(=O)C(c1ccc(Cl)cc1)N(Cc1ccco1)C(=O)CCC(=O)Nc1ccccn1 (centres undefined) | -15% | · | 0% | -5% | -7% | -53* | 2%
COc1ccccc1CNc1nc(NCc2cccc(OC)c2OC)c2sccc2n1 | · | · | · | · | · | · | 3%
C=CCOc1ccccc1/C=c1\sc2nc(-c3oc4ccccc4c3C)nn2c1=O | -3% | · | 30% | · | · | · | ·
S=C(Nc1cccnc1)NC1CCCCCCC1 | -2% | 3% | 30% | 14%[59 µM] | 0% | -3 | ·
O=C(O)c1cccc(NC(=O)c2cn(-c3ccccc3)nc2-c2cc3ccccc3o2)c1 | -28% | -5% | -2% | 5%[59 µM] | 50µM* | -53* | -8%
Cc1ccc(CNC(=O)Cn2c(=O)cc(C(F)(F)F)c3c(C)nn(C)c32)cc1 | -17% | · | -20% | 8%[59 µM] | -2% | · | ·
COc1cc(C2c3c(oc4ccc(F)cc4c3=O)C(=O)N2Cc2ccc3c(c2)OCO3)ccc1O (centres undefined) | 6% | · | 20% | 28%[59 µM] | -2% | · | ·
COc1cccc(Nc2nnc(SCC(=O)Nc3sccc3C(N)=O)s2)c1 | -26% | -29% | 16%[57 µM] | -12%[59 µM] | 79µM* | -52* | 6%
C/C(=N/NC(=O)c1ccncc1)c1ccccc1 | ? | 3% | 54% | · | 0% | -10 | ·
Cc1ccccc1-c1ccc2ncnc(NCCN3CCOCC3)c2c1 | · | · | · | -4%[0.501 µM] | · | · | ·
SMILES | JMJD2A Tudor | L3MBTL1 inh | HP1b chromo inh | G9a block | BAZ2B block | PI5P4Ka inh | ADP-Glo counter
CCOc1ccccc1NC(=O)CN1c2ccccc2S(=O)(=O)c2ccccc21 | -16% | · | -12% | -7%[59 µM] | -38% | · | ·
COc1ccc(/C=N/N2CCN(Cc3ccccc3)CC2)cc1 | ? | -19% | ? | -10%[59 µM] | ? | -3 | ·
Cc1ccc(C)c(Nc2nc3nonc3nc2Nc2cccc(C)c2C)c1 | ? | · | 19% | -49%[59 µM] | ? | · | ·
c1coc(-c2ccc3nncn3c2)c1 | · | · | · | · | · | -73* | -13%
CCCCC1Cc2[nH][nH]c(=O)c2C(c2ccc(F)cc2)O1 (centres undefined) | · | · | · | · | · | -51* | -2%
COc1ccc(CN(C(=O)c2cc3ccccc3oc2=O)C2CCS(=O)(=O)C2)cc1OC (centres undefined) | -11% | · | ? | -7% | -11% | 0 | ·
COc1cccc(CNC(=O)Cc2ccc(NC(=O)N3CCCCc4ccccc43)cc2)c1OC | -25% | · | 3% | -1%[59 µM] | -13% | · | ·
COc1ccccc1CNc1nc(NC(C)C)nc2cc(-c3ccccc3)sc12 | · | · | · | · | · | · | -9%
O=C(CCC(=O)N1CCN(c2ccccn2)CC1)c1ccc(Cl)s1 | -26% | 66% | 17% | -8%[2.33 µM] | -15% | -55* | -3%
COc1ccc(Br)cc1C(=O)Nc1cccc(NC(=O)c2ccco2)c1 | -23% | 3% | 3% | 12% | 5% | 8 | -8%
O=C(OCc1ccco1)c1ccc(S(=O)(=O)N2CCCCC2)cc1 | 79µM* | ? | -3% | ? | 50µM* | -52* | -2%
Cc1ccc(NC(=O)CN(C)C(=O)c2cccc(-n3cccc3)c2)cc1 | ? | 4µM* | 20µM* | 25µM* | 11µM* | -101* | -1%
O=C(NCCc1ccccc1)C(=O)NC1CCCCC1 | -12% | · | 53% | 3%[12.7 µM] | -4% | · | ·
Cc1ccccc1/C=N/Nc1nc2ccccc2[nH]1 | -17% | · | 12% | -40% | -29% | 4 | ·
O=C(Nc1nnc(-c2ccc(Cl)cc2)o1)c1nc2ccccc2s1 | -28% | 16% | 28% | -4%[59 µM] | -34% | -50* | -1%
CCC(C)(CCN1CCOCC1)N(Cc1cc2ccccc2n(C)c1=O)C(=O)C1CCCCC1 (centres undefined) | -14% | · | · | · | · | · | ·
